Test results: PubChem BioAssay (EPA / NIEHS)
Where “and” joins values, the source holds several entries; their conditions need not be identical. Identical values can stand only once. Calls of active or inactive are those of the source. Rule for the calls: active = hit-call score of the fitted dose curve at least 0.9, where 1 is the maximum; inactive = score below 0.9.

These compounds were tested on Vascular cell adhesion molecule 1 (VCAM1), VCAM1 (gene 7412) (assay: BSK_hDFCGF_VCAM1: BioMAP Diversity Plus: hDFCGF Assay for Vascular cell adhesion molecule 1 (VCAM1) Biomarker Activity (AID 2283065)). Settings: primary human foreskin fibroblasts; actives raise or lower the signal.
Procedure: BSK_hDFCGF is a cell-based, multiplexed-readout assay that uses foreskin fibroblast, a human skin primary cell, with measurements taken at 24 hours after chemical dosing in a 96-well plate.BSK_hDFCGF_VCAM1 is an assay component measured in the BSK_hDFCGF assay. It measures VCAM-1 antibody related to regulation of gene expression using ELISA technology.Data from the assay component BSK_hDFCGF_VCAM1 was analyzed into 1 assay endpoint. This assay endpoint, BSK_hDFCGF_VCAM1, was analyzed with bidirectional fitting relative to DMSO as the negative control and baseline of activity. Using a type of binding reporter, gain or loss-of-signal activity can be used to understand changes in the signaling as they relate to the gene VCAM1. Furthermore, this assay endpoint can be referred to as a primary readout, because this assay has produced multiple assay endpoints where this one serves a signaling function. To generalize the intended target to other relatable targets, this assay endpoint is annotated to the cell adhesion molecules intended target family, where the subfamily is Immunoglobulin CAM.
The levels of cell surface (or secreted, indicated by the prefix "s") biomarker endpoints were measured by ELISA. Overt cytotoxicity to cells in confluent adherent cultures (all systems other than the BT system) was assessed by measuring total protein levels using sulforhodamine B (SRB) staining in parallel cultures at the time of biomarker measurements, indicated as SRB endpoints. For proliferation assays for adherent cell types, individual cell types are cultured at sub-confluence and relative cell numbers quantified by SRB staining at time points optimized for each system (48 h: 3C and CASM3C systems; 72 h: BT and HDF3CGF systems; 96 h: SAg system). SRB was performed by staining cells with 0.1% SRB after fixation with 10% TCA and reading wells at 560 nm.Viability and proliferation of PBMC (T cells) was quantified by Alamar Blue reduction for the SAg and BT systems. For PBMC viability (referred to as PBMC Cytotoxicity within the assay endpoint names), cells were plated (75,000/well in a 96-well plate) and then chemical samples added for 1 h before addition of activators, SEB and TSST-1 (20 ng/mL final concentration each). Cells were incubated for 90 h. Then, Alamar Blue (20 uL/well) (Invitrogen, Cat DAL1100) was added for 6 h, and the plates were read with a fluorescence microplate reader at 546/580 nm (excitation/emission). For PBMC proliferation, cells were plated and activated as above but incubated for only 16 h prior to addition of Alamar Blue. Plates were read after 6 h.
`O=C(c1ccc(OCCN2CCCCC2)cc1)c1c(-c2ccc(O)cc2)sc2cc(O)ccc12` was tested, and the AC50 was 31.4 µM (active).
With `c1ccc(Sc2ccccc2)cc1` the AC50 was 33.2 µM (active).
In the case of `CCC(=O)OCC=Cc1ccccc1`, the outcome is reported as “inactive”.
With `CC1=CC(C)C(C=O)C(C)C1` (stereo not given) (tested in a mixture with another compound) the outcome was “inactive”.
In the case of `C=C(C)C(N)=O`, the outcome is reported as “inactive”.
`CC(C)Cc1ccc(C(C)C(=O)O)cc1` (stereo not given) was tested, and the outcome was “inactive”.
With `CCCCCCCCCC(=O)OCC` the AC50 was 31.9 µM (active).
`O=C1OC2(c3ccc(O)cc3Oc3cc(O)ccc32)c2ccccc21` was tested, and the outcome was “inactive”.
With `C=C(C)C(=O)OCCC(F)(F)C(F)(F)C(F)(F)C(F)(F)C(F)(F)C(F)(F)C(F)(F)C(F)(F)F` the outcome was “inactive”.
In the case of `CCCO[Si](OCCC)(OCCC)OCCC`, the outcome is reported as “inactive”.
In the case of `OCC(F)(OC(F)(F)C(F)(OC(F)(F)C(F)(F)C(F)(F)F)C(F)(F)F)C(F)(F)F` (stereo not given), the AC50 is reported as 2.25 µM (active) and 2.1 µM (active).
In the case of `O=S(=O)(O)C(F)(F)C(F)(F)OC(F)(F)C(F)(F)F`, the outcome is reported as “inactive”.
In the case of `CC(=O)c1ccc(C)cc1`, the outcome is reported as “inactive”.
`CC/C(=C(\c1ccccc1)c1ccc(OCCN(C)C)cc1)c1ccccc1` was tested, and the AC50 was 9.88 µM (active) and 9.9 µM (active).
`CC(C)(C)c1cccc(O)c1` was tested, and the outcome was “inactive”.
With `COC(=O)c1ccc(C(=O)OC)cc1` the outcome was “inactive”.
In the case of `CC(=O)OC(C)(C)C1CC=C(C)CC1` (stereo not given), the outcome is reported as “inactive”.
In the case of `CC(=O)OCC=C(C)CCC=C(C)CCC=C(C)C`, the outcome is reported as “inactive”.
`CCCCOCCOCCO` was tested, and the outcome was “inactive”.
For `CCCCCCCC1CCCC1=O` (stereo not given), the outcome was “inactive”.
For `CCCCN(CCO)CCO`, the outcome was “inactive”.
With `CC(C)CCCC(C)(C)O` the outcome was “inactive”.
For `O=C(O)C(F)(F)OC(F)(F)C(F)(F)OC(F)(F)C(F)(F)C(F)(F)C(F)(F)F`, the AC50 was 5.95 µM (active) and 13.8 µM (active).
For `c1ccc(OCCOc2ccccc2)cc1`, the outcome was “inactive”.
In the case of `C=C(F)C(=O)OC(C(F)(F)F)C(F)(F)F`, the outcome is reported as “inactive”.
For `NC(=O)c1c(Cl)cccc1Cl`, the outcome was “inactive”.
With `CCn1cc(C(=O)O)c(=O)c2ccc(C)nc21` the outcome was “inactive”.
In the case of `CC1(C)[C@H](C=C(Cl)Cl)[C@H]1C(=O)OCc1cccc(Oc2ccccc2)c1`, the outcome is reported as “inactive”.
In the case of `CC(C)(CO)CO`, the outcome is reported as “inactive”.
In the case of `C[C@]12CC[C@@H]3c4ccc(O)cc4CC[C@H]3[C@@H]1CC[C@@H]2O`, the AC50 is reported as 20 µM (active).
For `O=C(O)C(F)(F)C(F)(F)C(F)(F)C(F)(F)C(F)(F)C(F)(F)C(F)(F)C(F)F`, the outcome was “inactive”.
`C#C[C@]1(O)CC[C@H]2[C@@H]3CCc4cc(O)ccc4[C@H]3CC[C@@]21C` was tested, and the outcome was “inactive”.
With `OCCN1CCOCC1` the outcome was “inactive”.
For `COc1ccccc1NC(=O)CC(C)=O`, the outcome was “inactive”.
For `CCCCCCCCCCCCS`, the AC50 was 7.26 µM (active).
With `c1ccc2c(c1)-c1ccc3ccc4cccc5cc-2c1c3c45` the outcome was “inactive”.
With `C=C1CC/C=C(\C)CC[C@@H]2[C@@H]1CC2(C)C` the AC50 was 28 µM (active).
For `CCOC(=O)C=Cc1ccccc1`, the outcome was “inactive”.
In the case of `O=S1(=O)CC(Cl)(Cl)C(Cl)(Cl)C1`, the AC50 is reported as 0.613 µM (active).
In the case of `Nc1ccc(N)c([N+](=O)[O-])c1`, the outcome is reported as “inactive”.
